From PubChem BioAssay (NCATS)
Results filed as inconclusive are left out. Unmarked numbers belong to inactive results. Calls of active or inactive are those of the source. Calls follow the shape of the full dose curve.
Potency is read from the fitted curve at half-maximal effect.

Test: Cell Viability - MRC5 (AID 434);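 also: cells exposed to compound for 40 hours at 37 °C; potency reflects cytotoxicity seen as loss of intracellular ATP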
Conditions: MRC5 lung fibroblast viability, qHTS
Procedure, shortened: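 AC50 values come from Hill-equation fits of intracellular ATP loss, measured by CellTiter-Glo luminescence. Normal lung fibroblasts (MRC5) had 40 hr compound treatment at 37 C, normalized between DMSO and 100 uM tamoxifen.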
With CCCCC(CC)COC(=O)c1ccccc1C(=O)O (stereo unspecified) the Potency was over 92 µM. Work on CCCC(=O)c1cc(O)c(O)cc1O yielded a Potency of over 92 µM. In the case of Cc1cc(C(C)(C)C)c(O)c(C(C)(C)C)c1, the Potency was over 92 µM. Compound O=C(Oc1ccccc1)c1ccccc1O has a Potency of over 92 µM. With CC(C)(c1ccc(O)cc1)c1ccc(O)cc1 the Potency was over 92 µM. Work on O=C(NO)c1ccccc1 yielded a Potency of over 92 µM. Work on c1ccc2occc2c1 yielded a Potency of over 92 µM. With C1=CC2C3C=CC(C3)C2C1 (stereo unspecified) the Potency was over 92 µM. In the case of CC(=O)OC/C=C(C)/C=C/C=C(C)/C=C/C1=C(C)CCCC1(C)C, the Potency was over 92 µM. Work on Brc1ccccc1-c1ccccc1 yielded a Potency of over 92 µM. CC(C)C(C)(C)C(C)(C)C(C)(C)S showed a Potency of over 92 µM. With Nc1cccc2c(N)cccc12 the Potency was over 92 µM. Compound OCc1c[nH]c2ccccc12 has a Potency of over 92 µM. For CCCCCCCCCCCCCCCC[n+]1ccccc1, the Potency was 29.8 µM (active). Compound Cc1ccc(O)cc1 has a Potency of over 92 µM. With Nc1ccc(O)cc1 the Potency was 53.3 µM (active). With Oc1ccccc1 the Potency was over 92 µM. For O=C(c1ccccc1)c1ccccc1, the Potency was over 92 µM. With CC(C)(C)c1ccc(O)c(O)c1 the Potency was over 92 µM. In the case of Nc1c2ccccc2nc2ccccc12, the Potency was 38.2 µM (active). Work on COc1cc(C=O)ccc1O yielded a Potency of over 92 µM.
